A selection: hits, their analogues and other compounds. The true share with any hit is near 10%.
GLS inh – inhibitors of human glutaminase (GLS); 410,000 tested, 0.21% active; AID 624170; Potency, µM (titrated, usually from 45.5 µM), actives largely listed as inhibitors; GLS enzymatic activity, qHTS titration
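Glutamate formation by hKGA was monitored fluorometrically using coupled glutamate oxidase, HRP and Amplex Red. Substrate was added as 1 mM L-glutamine solution; incubation was 30 min at RT after an initial read.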
HP1b binding inh – inhibitors of HP1-beta chromodomain binding to methylated histone tails. Potency, µM (highest dose often 114 µM), most hits filed as inhibitors. 390,000 tested, 0.56% active. AID 540317. P83916. AlphaScreen HP1-beta / biotin-H3K9me3 peptide binding; also: nearly all actives have a fitted effect of over 70% in size
Target sequence (P83916 whole entry, looked up): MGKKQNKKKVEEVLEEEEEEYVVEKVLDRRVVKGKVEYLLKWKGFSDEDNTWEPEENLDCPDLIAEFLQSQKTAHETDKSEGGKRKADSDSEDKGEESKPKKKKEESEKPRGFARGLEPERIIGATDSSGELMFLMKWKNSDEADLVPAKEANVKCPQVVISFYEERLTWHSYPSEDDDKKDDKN
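HP1-beta protein (50 nM final) preincubated 30 min at room temperature with biotinylated H3(1-18)K9me3 peptide (50 nM) in PBS pH 7.4, 0.01% Tween-20, then compound added for 30 min. AlphaScreen streptavidin donor/nickel chelate acceptor beads (10 ug/mL final), 30 min dark, luminescence read.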
BAZ2B block – BAZ2B (human) inhibition. AID 504333. 360,000 tested, 4.4% active. Potency, µM (top dose mostly 114 µM), most hits filed as inhibitors. AlphaScreen BAZ2B-H3K14Ac peptide displacement. Q9UIF8; also: nearly all actives have a fitted effect of over 60% in size
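Protein-peptide AlphaScreen: BAZ2B 50 nM, b-H3K14Ac 50 nM, 1x PBS pH 7.4 + 0.01% Tween-20. Preincubation 30 min RT; cpd 30 min RT (top 110 uM); beads 20 min RT, light-protected.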
G9a block – blocks human histone lysine methyltransferase G9a; Q96KQ7; Potency, µM (series often up to 102 µM), most hits filed as inhibitors; 350,000 tested, 8.8% active; G9a H3K9 monomethylation, AlphaScreen, 2 h; also: nearly all actives have a fitted effect of over 75% in size
Target sequence (Q96KQ7 913-1193 limits assumed): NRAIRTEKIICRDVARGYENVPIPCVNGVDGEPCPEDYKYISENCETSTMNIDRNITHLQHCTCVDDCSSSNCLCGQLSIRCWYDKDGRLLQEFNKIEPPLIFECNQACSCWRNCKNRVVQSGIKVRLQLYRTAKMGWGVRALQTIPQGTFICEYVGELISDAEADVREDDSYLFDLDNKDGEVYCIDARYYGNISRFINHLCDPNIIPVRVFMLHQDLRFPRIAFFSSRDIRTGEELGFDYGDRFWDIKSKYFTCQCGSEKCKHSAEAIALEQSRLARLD
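Methyltransferase reactions run at room temperature for 2 h (20 nM enzyme, 500 nM biotin-H3K9 peptide, 20 uM SAM) after a 15 min compound preincubation; product detected by AlphaScreen beads and anti-H3K9me1 antibody.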
JMJD2A Tudor – inhibitors of human JMJD2A Tudor domain; O75164; AlphaScreen JMJD2A-Tudor / H3K4me3 peptide binding; Potency, µM (doses to about 114 µM), most hits filed as inhibitors; 390,000 tested, 4.4% active; also: nearly all actives have a fitted effect of over 50% in size
Large screens that a line does not name were inactive. Calls follow the shape of the dose curve; as a rule, active = well fitted curve in the direction sought with a large enough effect; inconclusive = small, poorly fitted or top-dose-only effect, or another doubt; inactive = no such curve, though single readings can be large; an effect the other way counts as inactive or inconclusive.

Cc1cc(NC(=O)CS(=O)(=O)c2cn(Cc3cccc(Br)c3)c3ccccc23)no1	none (no result: HP1b binding inh, BAZ2B block, G9a block, JMJD2A Tudor)
Nc1nc(Nc2ccc(Cl)cc2)nc(NCCO)c1[N+](=O)[O-]	BAZ2B block inconclusive, G9a block 50µM
Cc1cc(CNC(=O)Cc2c(F)cccc2Cl)nn1C	none
COc1ccc(/C=N/Nc2ncnc(Cl)c2N)cc1OC	BAZ2B block inconclusive, G9a block 50µM
O=C(O)CCC(=O)Nc1ccccc1C(=O)NCc1ccco1	G9a block inconclusive
CC1=NN(C(=O)c2ccccc2Cl)C(O)(c2ccccc2)C1 (stereo not given)	none
O=C(c1ccc(F)cc1)N1CCN(Cc2ccccc2Br)CC1	HP1b binding inh inconclusive, BAZ2B block inconclusive, G9a block 10µM, JMJD2A Tudor 25.1µM
COc1ccc(-c2nc(SC(CC(=O)NCCO)c3cccs3)n[nH]2)cc1 (stereo not given)	G9a block 45µM
CN1C(=O)C(c2nnc(Nc3cccc4ccccc34)s2)C2CC1(C)Oc1ccccc12 (stereo not given)	G9a block 45µM, JMJD2A Tudor inconclusive
O=S(=O)(Nc1ccccc1N1CCCCC1)c1ccccc1	none
CC(=O)Nc1sc2c(c1C(N)=O)CCCC2	none
COc1ccc(S(=O)(=O)NCCCn2ccnc2)cc1C(C)(C)C	none
C[n+]1ccccc1/C=C/c1ccccc1Cl	BAZ2B block 56.2µM, G9a block inconclusive
N#Cc1c(NC(=O)c2ccc([N+](=O)[O-])o2)sc2c1CCC2	HP1b binding inh inconclusive, BAZ2B block 40µM, G9a block 32µM, JMJD2A Tudor inconclusive
Nn1c(-c2ccccc2Cl)nnc1-c1ccccc1Cl	G9a block 3.5µM
COC(=O)c1ccccc1NC(=O)c1cc[n+]([O-])cc1	none
CCS(=O)(=O)c1ccc(O)c(Nc2cc(C)nc(SC)n2)c1	none
Cc1ccc(C(=O)NCc2ccccn2)o1	none
COc1ccccc1/C=C/C=N/n1c(C)nnc1C	G9a block inconclusive
C=C(C)c1ccccc1NC(=O)CCN1C(=O)c2ccccc2S1(=O)=O	none
CC1=[N+](C)c2c(ccc3cccnc23)C1(C)C	GLS inh inconclusive, HP1b binding inh inconclusive, BAZ2B block 40µM, G9a block 3.2µM, JMJD2A Tudor 25µM
CN(Cc1ccco1)c1ncnc2ccc(-c3ccc4c(c3)OCO4)cc12	JMJD2A Tudor inconclusive
O=C(/C=C/c1ccc(Cl)c(Cl)c1)Nc1cccnc1	none (no result: BAZ2B block, G9a block)
O=C(Nc1cccnc1)Nc1cc(Cl)cc(Cl)c1	G9a block 79µM
CCN(c1ccccc1)S(=O)(=O)c1ccc(OC)c(NC(=O)c2c(C)noc2C)c1	none
Cc1cccc(C(=O)N/C(=C\c2ccco2)C(=O)N2CCCCCC2)c1	G9a block inconclusive
CC(=O)Nc1ccc(S(=O)(=O)N(C)CC(=O)OCC(=O)N2CCc3ccccc32)cc1	G9a block 50µM
CCN(CC)CCOC(=O)c1ccc(N/C=C(/C#N)c2nc(-c3ccc4c(c3)OCO4)cs2)cc1	HP1b binding inh 32µM, BAZ2B block inconclusive, G9a block inconclusive, JMJD2A Tudor 40µM
CCOC(=O)Cn1c(=O)n(C2CCCCC2)c2nc(-c3cccc(C)c3)nc(C(N)=O)c21	none
COCCCn1c(=N)c(C(=O)NCc2ccco2)cc2c(=O)n3ccccc3nc21	none
COc1cc([N+](=O)[O-])ccc1NC(=O)C1CCCN(S(C)(=O)=O)C1 (stereo not given)	none
CC(=O)Nc1ccc(NC(=O)C2(c3cccs3)CCOCC2)cc1	JMJD2A Tudor 44.7µM
CCC(O)(CCN1CCCCC1)c1ccccc1 (stereo not given)	none
CCCCOc1ccc(C2(C)CC(=O)NC2=O)cc1 (stereo not given)	none
CCCCC1=CC2=C(c3ccco3)C(=O)C(C)(OC(=O)c3ccc(OC)cc3)C(=O)C2=CN1CCN1CCOCC1 (stereo not given)	JMJD2A Tudor inconclusive
CCc1cccc(N(C(=O)c2csnn2)C(C(=O)NC(C)(C)C)c2ccncc2)c1 (stereo not given)	BAZ2B block inconclusive, JMJD2A Tudor 56.2µM
C#CCOCCOCCOCCNc1nc(N2CCN(C(=O)CCCCCCCCCCNC(=O)[C@@H](CCSC)n3cc(CCO)nn3)CC2)nc(N2CCN(C(=O)CCCCCCCCCCNC(=O)[C@H]([C@@H](C)CC)n3cc(CCCCCN)nn3)CC2)n1	GLS inh inconclusive, HP1b binding inh inconclusive, BAZ2B block inconclusive, JMJD2A Tudor 56µM
O=C(NC(Cc1ccccc1)C(=O)O)OCC1c2ccccc2-c2ccccc21 (stereo not given)	none
COCCn1c(SCC(=O)Nc2cccc(S(N)(=O)=O)c2)nc2cc(Cl)ccc2c1=O	GLS inh inconclusive, JMJD2A Tudor 20µM
Cc1cccc(-c2noc(C3CC(=O)N(c4ccc5c(c4)OCCO5)C3)n2)c1 (stereo not given)	none
Cc1nn(C)c(Oc2cccc(C(F)(F)F)c2)c1C#N	GLS inh inconclusive
Cc1cc(C=C2C(=O)c3ccccc3C2=O)c(C)n1-c1cccc(C(=O)O)c1	BAZ2B block inconclusive, G9a block 40µM
Cc1cc(C)cc(NC(=O)c2nccnc2C(=O)O)c1	BAZ2B block inconclusive, G9a block 25.1µM, JMJD2A Tudor 79.4µM
Cc1ccc(-n2ncc(C(=O)N3CCN(c4ccccn4)CC3)c2C2CCN(C(=O)OC(C)(C)C)CC2)cc1	none
CC(C)C(NC(=O)c1ccccc1F)C(=O)NCc1ccccc1 (stereo not given)	JMJD2A Tudor 40µM
O=[N+]([O-])c1cc(F)cc(F)c1Nc1cc(F)cc(F)c1	HP1b binding inh inconclusive, JMJD2A Tudor 45µM (no result: BAZ2B block, G9a block)
CN(C)CCCNc1nc2cc(-c3ccc(C(=O)N4CCN(C)CC4)cc3)sc2c(=O)n1C	none (no result: HP1b binding inh, BAZ2B block, G9a block, JMJD2A Tudor)
COc1ccc(N2CCN(c3nc(NCCO)nc(N4CCOCC4)n3)CC2)cc1	BAZ2B block inconclusive, G9a block inconclusive
Cc1ccc(NC(=O)c2cnc3cc(C)ccn3c2=O)c(C)c1	none
CC(Oc1ccccc1)C(=O)Nc1cccc(-c2nc3ccccc3[nH]2)c1 (stereo not given)	G9a block 50µM
O=C(CSc1ccc(-c2ccco2)nn1)N1CCCCC1	BAZ2B block inconclusive, G9a block 22µM
CCCCCNC(=O)c1ccc(NS(=O)(=O)c2ccc3[nH]c(=O)[nH]c3c2)cc1	G9a block 32µM, JMJD2A Tudor inconclusive
COc1ccc2c(C)cc3n[nH]c(=S)n3c2c1	GLS inh inconclusive, HP1b binding inh inconclusive, BAZ2B block inconclusive, G9a block 1µM, JMJD2A Tudor 0.71µM
COc1ccc(CCNC(=O)CC2Nc3ccccc3NC2=O)cc1OC (stereo not given)	none
Cc1ccc(C)c(-n2cc(CN3CCNC(=O)CC3)c(-c3ccccc3)n2)c1	G9a block inconclusive
O=C(CSc1nnc(-c2cccnc2)n1Cc1ccco1)NCc1ccc2c(c1)OCO2	G9a block inconclusive
O=C(Cc1ccccc1)NCC(=O)N1CCCCC1	none
